Most compounds without a hit are left out; they make up all but 0.9% or so of the library.
PPARg SRC-1 ag: PPARgamma-driven SRC-1 recruitment agonism; AID 631; P37231; activation, % at 8 µM; PPARgamma-SRC-1 coactivator recruitment biochemical assay; hit rate 0.41% among 200,000; in the data active = activation above about 19%;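 note: 0% = DMSO and 100% = reference agonist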
Target sequence (P37231 whole entry, looked up): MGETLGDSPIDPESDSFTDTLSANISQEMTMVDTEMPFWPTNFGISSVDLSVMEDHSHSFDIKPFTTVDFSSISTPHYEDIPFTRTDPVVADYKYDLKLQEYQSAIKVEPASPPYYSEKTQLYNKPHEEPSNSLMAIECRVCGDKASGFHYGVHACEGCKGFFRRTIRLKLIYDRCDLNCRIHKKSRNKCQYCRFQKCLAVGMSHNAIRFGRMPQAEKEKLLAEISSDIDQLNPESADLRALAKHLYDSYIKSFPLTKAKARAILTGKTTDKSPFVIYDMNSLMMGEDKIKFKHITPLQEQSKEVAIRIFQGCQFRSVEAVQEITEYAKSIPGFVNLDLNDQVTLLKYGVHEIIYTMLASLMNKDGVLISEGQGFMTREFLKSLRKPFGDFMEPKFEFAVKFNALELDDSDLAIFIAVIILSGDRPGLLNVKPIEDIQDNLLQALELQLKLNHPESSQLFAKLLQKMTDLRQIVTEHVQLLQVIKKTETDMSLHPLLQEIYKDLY
SRC3 TRFRET art: flags TR-FRET format artefacts in PPARgamma SRC-3 recruitment agonist screen | AID 1048 | TR-FRET artefact counter-screen, PPARgamma/SRC-3 format; stronger effect = higher value | hit rate 0.39% among 99,000 | TR-FRET ratio at 8 µM
SRC1 TRFRET art: flags TR-FRET format artefacts in PPARgamma SRC-1 recruitment agonist screen. TR-FRET detection artefact counter-screen, emission ratio; stronger effect = higher value. TR-FRET ratio at 8 µM. hit rate 0.34% among 99,000. AID 1051; in the data active = TR-FRET ratio above about 2300
PPARg SRC2 recr: promotes SRC-2 coactivator recruitment by human PPARgamma | P37231 | PPARgamma LBD-SRC-2 recruitment, biochemical | activation, % at 8 µM | hit rate 0.34% among 200,000 | AID 1032; in the data active = activation above about 22%;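 note: 0% = vehicle and 100% = reference agonist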
SRC2 TRFRET art: flags TR-FRET format artefacts in PPARgamma SRC-2 recruitment agonist screen. TR-FRET artefact counter-screen; stronger effect = higher value. TR-FRET ratio at 8 µM. hit rate 0.4% among 200,000. AID 1049
PPARg SRC-3 ag: PPARgamma-driven SRC-3 recruitment agonism; biochemical PPARgamma/SRC-3 coactivator recruitment assay; activation, % at 8 µM; hit rate 0.26% among 200,000; in the data active = activation above about 23%;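 note: 0% = DMSO and 100% = reference agonist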
* hit, by the source's call. Cut-off read from the data, not from the text of the source, unless noted: active = TR-FRET ratio above about 2000; inactive = the rest.

CCc1cc2c(=O)c(-c3nc(C)cs3)coc2cc1OC(C)C(=O)NCCO (configuration not stated) was read as PPARg SRC-1 ag 138*, SRC3 TRFRET art 1621, SRC1 TRFRET art 5866*, PPARg SRC2 recr 25*, SRC2 TRFRET art 2120* and PPARg SRC-3 ag 3.
For O=C(CSc1nnnn1-c1ccccc1)Nc1nsc(-c2ccc(Cl)cc2)n1 the results were PPARg SRC-1 ag 7, SRC3 TRFRET art 2179*, SRC1 TRFRET art 1911, PPARg SRC2 recr 2, SRC2 TRFRET art 1576 and PPARg SRC-3 ag 7.
Fc1ccc(-c2n[nH]c(=S)n2-c2ccc3c(c2)OCCO3)cc1 was read as PPARg SRC-1 ag 19, SRC3 TRFRET art 2239*, SRC1 TRFRET art 2494*, PPARg SRC2 recr 19, SRC2 TRFRET art 1992* and PPARg SRC-3 ag 20.
For CS(=O)(=O)N1CCC(C(=O)NCc2ccc(F)cc2)CC1 the results were PPARg SRC-1 ag 4, SRC3 TRFRET art 1520, SRC1 TRFRET art 1771, PPARg SRC2 recr 3, SRC2 TRFRET art 1572 and PPARg SRC-3 ag 6.
For Cc1ccc(C)c(N2CCN(C(=O)CCCn3c(=S)[nH]c4cc5c(cc4c3=O)OCO5)CC2)c1 the results were PPARg SRC-1 ag 9, PPARg SRC2 recr 10, SRC2 TRFRET art 2000* and PPARg SRC-3 ag 11.
`CC1Cc2ccccc2N1C(=O)CSc1nnc(-c2ccccc2)c(-c2ccccc2)n1` (configuration not stated) gave PPARg SRC-1 ag -3, PPARg SRC2 recr 0, SRC2 TRFRET art 3425* and PPARg SRC-3 ag 2.
O=C(Nc1nc(-c2ccncc2)cs1)c1ccc(S(=O)(=O)N2CCOCC2)cc1 was read as PPARg SRC-1 ag 5, PPARg SRC2 recr -3, SRC2 TRFRET art 1646 and PPARg SRC-3 ag 6.
For Cc1cccc(NC(=S)Nc2ccc(N3CCOCC3)cc2)c1C the results were PPARg SRC-1 ag 18, SRC3 TRFRET art 1799, SRC1 TRFRET art 2122, PPARg SRC2 recr 21, SRC2 TRFRET art 1974* and PPARg SRC-3 ag 11.
CC(C)(C)c1ccc(NC(=O)COC(=O)C2(C)CC2(Cl)Cl)cc1 (configuration not stated) was read as PPARg SRC-1 ag -4, SRC3 TRFRET art 1340, SRC1 TRFRET art 1650, PPARg SRC2 recr -6, SRC2 TRFRET art 1546 and PPARg SRC-3 ag -4.
CC(C)CCN1CCN(Cc2ccc(Oc3ncccn3)cc2)CC1CCO (configuration not stated) was read as PPARg SRC-1 ag -1, SRC3 TRFRET art 1525, SRC1 TRFRET art 1614, PPARg SRC2 recr 3, SRC2 TRFRET art 1741 and PPARg SRC-3 ag -3.
`Cc1cc(C)c(C(=O)CSc2nnc(-c3ccccc3Br)o2)cc1C` gave PPARg SRC-1 ag 27*, PPARg SRC2 recr 0, SRC2 TRFRET art 1615 and PPARg SRC-3 ag -1.
For O=C(CSc1nnc(C2CC2)n1Cc1ccco1)NCC(F)(F)F the results were PPARg SRC-1 ag 2, SRC3 TRFRET art 1469, SRC1 TRFRET art 2315*, PPARg SRC2 recr 4, SRC2 TRFRET art 1660 and PPARg SRC-3 ag 0.
`Cc1cc(C(=O)CSc2nn3c(=O)c(C(C)(C)C)nnc3s2)c(C)n1-c1ccc(F)cc1` gave PPARg SRC-1 ag 9, PPARg SRC2 recr 13, SRC2 TRFRET art 2070* and PPARg SRC-3 ag 22.
`CCOC(=O)CC(=O)CSc1nc(-c2ccccc2)cc(-c2ccccc2)c1C#N` gave PPARg SRC-1 ag 10, SRC3 TRFRET art 2399*, SRC1 TRFRET art 2069, PPARg SRC2 recr 12, SRC2 TRFRET art 2021* and PPARg SRC-3 ag 8.
`Cc1ccc(-n2c(C)cc(C(=O)COc3c(CO)cc(F)cc3CO)c2C)cc1C` gave PPARg SRC-1 ag 0, SRC3 TRFRET art 1503, SRC1 TRFRET art 2057, PPARg SRC2 recr 22*, SRC2 TRFRET art 1818 and PPARg SRC-3 ag 5.
`Cc1ccc(C(=O)Nc2ccc(Oc3ccc(C(=O)O)c(C(=O)O)c3)cc2)cc1C` gave PPARg SRC-1 ag 6, PPARg SRC2 recr 22*, SRC2 TRFRET art 1940 and PPARg SRC-3 ag 1.
`Cn1c(=S)[nH]c(=O)c2ncc(=O)[nH]c21` gave PPARg SRC-1 ag 8, SRC3 TRFRET art 1717, SRC1 TRFRET art 1712, PPARg SRC2 recr 2, SRC2 TRFRET art 1579 and PPARg SRC-3 ag -1.
`c1ccc(CN2CCN(CCOCCOc3ccc4c(c3)CCC4)CC2)cc1` gave PPARg SRC-1 ag 2, SRC3 TRFRET art 1672, SRC1 TRFRET art 1796, PPARg SRC2 recr -4, SRC2 TRFRET art 1525 and PPARg SRC-3 ag 3.
For Cc1cc(N/N=C/c2ccc([N+](=O)[O-])o2)nc2ccccc12 the results were PPARg SRC-1 ag 11, SRC3 TRFRET art 2083*, SRC1 TRFRET art 1831, PPARg SRC2 recr 10, SRC2 TRFRET art 1789 and PPARg SRC-3 ag 9.
COc1ccc(C2CC(c3ccc(Br)cc3)=NN2C(=O)CSC2=NCCS2)cc1 (configuration not stated) was read as PPARg SRC-1 ag -8, SRC3 TRFRET art 2257*, SRC1 TRFRET art 1958, PPARg SRC2 recr 9, SRC2 TRFRET art 1826 and PPARg SRC-3 ag 5.
`CCN1CCC2(CC1)N=C(c1ccc(F)cc1)C(=S)N2` gave PPARg SRC-1 ag 6, SRC3 TRFRET art 1803, SRC1 TRFRET art 1797, PPARg SRC2 recr 14, SRC2 TRFRET art 1979* and PPARg SRC-3 ag 3.
`COCCn1c(=NC(=O)c2cc(Cl)sc2Cl)sc2cc(S(N)(=O)=O)ccc21` gave PPARg SRC-1 ag 5, SRC3 TRFRET art 1622, SRC1 TRFRET art 1897, PPARg SRC2 recr 3, SRC2 TRFRET art 1630 and PPARg SRC-3 ag 0.
CCOC(=O)c1sc(=NC(=O)c2ccc(OC(C)C)cc2)n(C)c1C was read as PPARg SRC-1 ag 43*, SRC3 TRFRET art 1545, SRC1 TRFRET art 2238, PPARg SRC2 recr 3, SRC2 TRFRET art 1610 and PPARg SRC-3 ag 1.
For COc1ccc(Nc2ccc(Nc3ccc(OC)cc3)nn2)cc1 the results were PPARg SRC-1 ag 13, SRC3 TRFRET art 1723, SRC1 TRFRET art 2360*, PPARg SRC2 recr 18, SRC2 TRFRET art 1769 and PPARg SRC-3 ag 14.
For COc1ccc(C2C(C#N)=C(N)Oc3c2c(-c2ccccc2)nn3-c2ccccc2)c(OC)c1OC (configuration not stated) the results were PPARg SRC-1 ag 2, SRC3 TRFRET art 1743, SRC1 TRFRET art 1907, PPARg SRC2 recr 10, SRC2 TRFRET art 1474 and PPARg SRC-3 ag 2.
`CCc1ccc(N(C(=O)c2csnn2)C(C(=O)NC(C)(C)C)c2cccnc2)cc1` (configuration not stated) gave PPARg SRC-1 ag 0, SRC3 TRFRET art 1691, SRC1 TRFRET art 1763, PPARg SRC2 recr 23*, SRC2 TRFRET art 2266* and PPARg SRC-3 ag -2.
`COc1ccc2nc(C)cc(SCC(=O)NNC(=O)COc3ccc(C)cc3)c2c1` gave PPARg SRC-1 ag 16, PPARg SRC2 recr 16, SRC2 TRFRET art 1879 and PPARg SRC-3 ag 11.
`Cc1cccc(C(C)C)c1NC(=O)c1ccc(COc2ccc3c(C)cc(=O)oc3c2)cc1` gave PPARg SRC-1 ag 14, SRC3 TRFRET art 2221*, SRC1 TRFRET art 2539*, PPARg SRC2 recr 19, SRC2 TRFRET art 2255* and PPARg SRC-3 ag 11.
`Cc1cc2cc(CN3C(=O)c4ccccc4C3=O)ccc2n1C` gave PPARg SRC-1 ag 2, SRC3 TRFRET art 2708*, SRC1 TRFRET art 2104, PPARg SRC2 recr 6, SRC2 TRFRET art 1840 and PPARg SRC-3 ag 0.
Cc1csc2cc(-c3cccc([N+](=O)[O-])c3)c(-c3cccc([N+](=O)[O-])c3)c[n+]12 was read as PPARg SRC-1 ag 2, SRC3 TRFRET art 1622, SRC1 TRFRET art 1994, PPARg SRC2 recr 2, SRC2 TRFRET art 1638 and PPARg SRC-3 ag 0.

Compound activity as filed in PubChem.
